Assay results as given in PubChem BioAssay AID1051 (The Scripps Research Institute Molecular Screening Center, 2008).
The whole screen tested about 99,000 compounds, of which about 340 (0.34%) were called active. Cut-off read from the data, not from the text of the source: active = TR-FRET ratio above about 2300; inactive = the rest. Many of the other results were omitted from the sample, so actives are more common in it than they were.

Experiment: TR-FRET detection interference compounds, primary screen, artefact control for PPARgamma SRC-1 recruitment agonists, biochemical, TR-FRET emission ratio (AID 1051)
Conditions: TR-FRET detection artefact counter-screen, at 8 µM, stronger effect = higher value

| Compound | TR-FRET ratio |
| --- | --- |
| CCOP(=O)(OCC)C(NC(=O)c1ccc(C)cc1)C(Cl)(Cl)Cl (stereo not given) | 1720 (inactive) |
| COc1cc(-n2c(=S)[nH]c3ccc(C)cc3c2=O)c(Cl)cc1Cl | 2560 (active) |
| OCC#CC[N+]1(CC#Cc2ccccc2)CCCC1 | 1790 (inactive) |
| O=C1N=c2ccccc2=C/C1=C\c1c(O)[nH]c(=S)[nH]c1=O | 1870 (inactive) |
| COc1ccc(C2N3CC(C)(C)CN23)cc1 (stereo not given) | 1740 (inactive) |
